# Measurements reported in article PMC5540273 (PLoS ONE, 2017).
# Where “and” joins values, the source holds several entries; their conditions need not be identical. Equal entries are not always repeated.
# System: T1, MEK4
# T1 construct: gene MAP2K4
# Conditions: concentration: 1 μM, replicates: in singlicate; 1 µM; n = 1
# 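Also: KINOMEscan kinase panel screen.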
row,SMILES,%Inh
1,CC(C)(CN)c1nc(-c2ccc(Cl)c(O)c2)c(-c2ccncc2)[nH]1.O=C(O)C(F)(F)F [SB-477794],0% and 8%
2,NCCNS(=O)(=O)c1ccc(-c2ccnc3[nH]ccc23)cc1 [GSK977617],42% and 23%
3,Cl.Cl.Cl.Fc1ccc(-c2ncn(C3CCNCC3)c2-c2ccnc(Nc3ccccc3)n2)cc1 [SB-238039],31% and 6%

# Same assay, conditions: concentration: 1 μM, replicates: in singlicate; n = 1
row,SMILES,%Inh
1,COc1ccc(Nc2nccc(N3CCC(NC(=O)Nc4cccc(C(C)=O)c4)C3)n2)cc1 (centres unmarked) [GSK1379731],40%
2,Fc1ccc(-c2nn3c(OCC(F)(F)F)cccc3c2-c2ccncc2)cc1 [GW514784],0%
3,Cc1cn2c(=O)cc(N3CCOCC3)nc2n1Cc1cccc(Cl)c1Cl [GSK2334006],17%
4,Fc1ccc(-c2ncn(CCCN3CCOCC3)c2-c2cccnc2)cc1 [SB-211743],15%
5,C[C@@H](Oc1cc(-n2cnc3ccc(NC(=O)NC(C)(C)C)cc32)sc1C(N)=O)c1ccccc1Cl [GSK346294],14%
6,Cc1ccc(C(=O)NCC(N)=O)cc1-n1c(C)cc(OCc2ccc(F)cc2F)c(Br)c1=O,0%
7,c1ccc(-c2n[nH]cc2-c2ccnc3ccccc23)nc1 [GW271431],32%
8,O=C1Cc2cc(Nc3nc(NCc4cccc(S(=O)(=O)C(F)(F)F)c4)ncc3C(F)(F)F)ccc2N1,30%
9,NCC(NC(=O)c1cc(-c2cn[nH]c2)c(-c2ccnc3[nH]ccc23)s1)c1ccccc1.O=C(O)C(F)(F)F.O=C(O)C(F)(F)F (centres unmarked) [GSK1325775],35%
10,COc1ccc(Nc2nccc(N3CCC(NC(=O)Nc4cc(C)ccc4C)C3)n2)cc1 (centres unmarked) [GSK1379741],14%
11,CC(C)Oc1ccc2c(-c3ccnc(Nc4ccc(N5CCN(C)CC5)cc4)n3)cnn2n1 [GW696155],50%
12,O=C(c1ccc(-c2cc(-c3c[nH]nc3-c3ccccn3)ccn2)cc1)N1CCOCC1 [GW812171],14%
13,CN(C(=O)c1ccc(-c2cc(-c3c[nH]nc3-c3ccccn3)ccn2)cc1)C1CCOCC1 [GW810083],0%
14,O=C(Nc1cccc(-c2nn3ncccc3c2-c2ccnc(Nc3cccc(C(F)(F)F)c3)n2)c1)c1c(F)cccc1F [GSK299495],29%
15,Cl.Oc1cccc(Nc2ccnc3cc(-c4ccncc4)ccc23)c1 [GW494601],18%
16,O=c1cc(N2CCOCC2)nc2n(Cc3cccc(F)c3)ccn12 [GSK2297430],0%

row,SMILES,%Inh
1,COc1ccc(CNC(=O)NC2CCN(c3ccnc(Nc4ccc(OC)cc4)n3)C2)cc1 (centres unmarked) [GSK1379727],17%
2,CCc1nc(-c2cccc(C)c2)c(-c2ccnc(NCc3ccccc3)c2)s1,9%
3,CCc1ccnc(/C=C/c2n[nH]c3cc(Sc4ccccc4C(=O)NC)ccc23)c1,0%
4,Cc1nnc(-c2ccc(C)c(-c3ccc(C(=O)Nc4ccc(NS(C)(=O)=O)cc4)cc3)c2)o1 [GW702865],0%
5,Cc1nnc(-c2ccc3ncc(-c4ccc(S(C)=O)cc4)n3c2)o1 (centres unmarked),24%
6,CC(=O)Nc1ccc(COc2ccc(Nc3ccnc4cc(-c5ccccn5)ccc34)cc2)cc1.Cl [GW440148],0%
7,CCn1cnc2c(N)ncnc21 [GW345098],11%
8,Cc1nnc(-c2ccc3occ(-c4ccc(C(C)O)cc4)c3c2)o1 (centres unmarked),15%
9,O=c1cc(N2CCOCC2)nc2n(Cc3cccc(Cl)c3Cl)c(C3CC3)nn12 [GSK2358994],0%
10,O=C(NCCCN1CCOCC1)c1cccc(Nc2nccc(Nc3ccc(Oc4ccccc4)cc3)n2)c1 [GW663929],21%
11,[2H]C([2H])(c1cccc(C(F)(F)F)c1C)n1ccn2c(=O)nc(N3CCOCC3)cc12 [GSK2336394],35%
12,NS(=O)(=O)CCc1cccc(Nc2nccc(-c3c(-c4cccc(NC(=O)c5c(F)cccc5F)c4)nn4ccccc34)n2)c1 [GSK336735],36%
13,CN1c2ccc(NCc3ccc(F)cc3)cc2-c2c(cnn2C)S1(=O)=O,0%
14,COCCNC(=O)c1ccc(-c2cc(C(=O)NC3CC3)cc(F)c2C)cc1 [GW868318],34%
15,N#Cc1ccc(-c2cc(-c3c[nH]nc3-c3ccccn3)ccn2)cc1 [GW693028],1%
16,O=C(NOCC1CC1)c1ccc(F)c(F)c1Nc1ccc(I)cc1Cl,0%

# System: T2, MEK5
# T2 construct: gene MAP2K5
# Conditions: concentration: 1 μM, replicates: in singlicate; n = 1
row,SMILES,%Inh
1,COc1ccc(Nc2nccc(N3CCC(NC(=O)Nc4cccc(C(C)=O)c4)C3)n2)cc1 (centres unmarked) [GSK1379731],36%
2,Fc1ccc(-c2nn3c(OCC(F)(F)F)cccc3c2-c2ccncc2)cc1 [GW514784],20%
3,Cc1cn2c(=O)cc(N3CCOCC3)nc2n1Cc1cccc(Cl)c1Cl [GSK2334006],54%
4,Fc1ccc(-c2ncn(CCCN3CCOCC3)c2-c2cccnc2)cc1 [SB-211743],15%
5,C[C@@H](Oc1cc(-n2cnc3ccc(NC(=O)NC(C)(C)C)cc32)sc1C(N)=O)c1ccccc1Cl [GSK346294],18%
6,Cc1ccc(C(=O)NCC(N)=O)cc1-n1c(C)cc(OCc2ccc(F)cc2F)c(Br)c1=O,2%
7,c1ccc(-c2n[nH]cc2-c2ccnc3ccccc23)nc1 [GW271431],30%
8,O=C1Cc2cc(Nc3nc(NCc4cccc(S(=O)(=O)C(F)(F)F)c4)ncc3C(F)(F)F)ccc2N1,0%
9,NCC(NC(=O)c1cc(-c2cn[nH]c2)c(-c2ccnc3[nH]ccc23)s1)c1ccccc1.O=C(O)C(F)(F)F.O=C(O)C(F)(F)F (centres unmarked) [GSK1325775],80%
10,COc1ccc(Nc2nccc(N3CCC(NC(=O)Nc4cc(C)ccc4C)C3)n2)cc1 (centres unmarked) [GSK1379741],44%
11,CC(C)Oc1ccc2c(-c3ccnc(Nc4ccc(N5CCN(C)CC5)cc4)n3)cnn2n1 [GW696155],82%
12,O=C(c1ccc(-c2cc(-c3c[nH]nc3-c3ccccn3)ccn2)cc1)N1CCOCC1 [GW812171],42%
13,CN(C(=O)c1ccc(-c2cc(-c3c[nH]nc3-c3ccccn3)ccn2)cc1)C1CCOCC1 [GW810083],5%
14,O=C(Nc1cccc(-c2nn3ncccc3c2-c2ccnc(Nc3cccc(C(F)(F)F)c3)n2)c1)c1c(F)cccc1F [GSK299495],97.6%
15,Cl.Oc1cccc(Nc2ccnc3cc(-c4ccncc4)ccc23)c1 [GW494601],99.8%
16,O=c1cc(N2CCOCC2)nc2n(Cc3cccc(F)c3)ccn12 [GSK2297430],31%
17,COc1ccc(CNC(=O)NC2CCN(c3ccnc(Nc4ccc(OC)cc4)n3)C2)cc1 (centres unmarked) [GSK1379727],37%

row,SMILES,%Inh
1,CC(C)(CN)c1nc(-c2ccc(Cl)c(O)c2)c(-c2ccncc2)[nH]1.O=C(O)C(F)(F)F [SB-477794],99.5%
2,CCc1nc(-c2cccc(C)c2)c(-c2ccnc(NCc3ccccc3)c2)s1,1%
3,CCc1ccnc(/C=C/c2n[nH]c3cc(Sc4ccccc4C(=O)NC)ccc23)c1,62%
4,Cc1nnc(-c2ccc(C)c(-c3ccc(C(=O)Nc4ccc(NS(C)(=O)=O)cc4)cc3)c2)o1 [GW702865],18%
5,Cc1nnc(-c2ccc3ncc(-c4ccc(S(C)=O)cc4)n3c2)o1 (centres unmarked),42%
6,CC(=O)Nc1ccc(COc2ccc(Nc3ccnc4cc(-c5ccccn5)ccc34)cc2)cc1.Cl [GW440148],99.5%
7,CCn1cnc2c(N)ncnc21 [GW345098],1%
8,Cc1nnc(-c2ccc3occ(-c4ccc(C(C)O)cc4)c3c2)o1 (centres unmarked),8%
9,O=c1cc(N2CCOCC2)nc2n(Cc3cccc(Cl)c3Cl)c(C3CC3)nn12 [GSK2358994],6%
10,O=C(NCCCN1CCOCC1)c1cccc(Nc2nccc(Nc3ccc(Oc4ccccc4)cc3)n2)c1 [GW663929],100%
11,[2H]C([2H])(c1cccc(C(F)(F)F)c1C)n1ccn2c(=O)nc(N3CCOCC3)cc12 [GSK2336394],1%
12,NS(=O)(=O)CCc1cccc(Nc2nccc(-c3c(-c4cccc(NC(=O)c5c(F)cccc5F)c4)nn4ccccc34)n2)c1 [GSK336735],99.7%
13,CN1c2ccc(NCc3ccc(F)cc3)cc2-c2c(cnn2C)S1(=O)=O,17%
14,COCCNC(=O)c1ccc(-c2cc(C(=O)NC3CC3)cc(F)c2C)cc1 [GW868318],53%
15,N#Cc1ccc(-c2cc(-c3c[nH]nc3-c3ccccn3)ccn2)cc1 [GW693028],13%
16,O=C(NOCC1CC1)c1ccc(F)c(F)c1Nc1ccc(I)cc1Cl,0%
